The structures appear in SMILES notation. Where “and” joins values, the source holds several entries; their conditions need not be identical. Identical values can stand only once. Results filed as inconclusive are left out. Calls of active or inactive are those of the source. Rule for the calls, unless noted: active = hit-call score of the fitted dose curve at least 0.9, where 1 is the maximum; inconclusive = response in the unintended direction; inactive = score below 0.9.

Assay [1] is described as follows: CCTE_Shafer_MEA_acute_AB: CCTE's Alamar Blue Assay for Cytotoxicity in the Neural Acute Assay, Shafer Lab (AID 2284069).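 Note: active compounds lower the viability signal compared with DMSO wells.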 The method, boiled down: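 Read-out: resazurin fluorescence (ex 544, em 590 nm) after CTB reagent at 1:6 dilution in fresh media. Cells: primary rat cortical neuron networks, DIV 13 or 15, chemically exposed on MEA plates; DMSO as negative control/baseline.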

A short description of assay [2]: CCTE_Shafer_MEA_dev_AB: CCTE's Alamar Blue Assay for Cytotoxicity in the Neural Network Formation Assay, Shafer Lab (AID 2284083).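 Note: resazurin reduction fluorescence as viability of cultured neurons; twelve days of exposure from plating with re-dosing on DIV 5 and 9.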 The method, boiled down: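 Rat cortical primary cultures, 1.5 x 10^5 cells/well on MEA; continuous compound exposure over 12 days of network development, re-dosed with full medium change DIV 5 and 9. Alamar Blue fluorescence; loss of signal = cytotoxicity vs DMSO baseline.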
In general terms: The colour change of resazurin is a common sign of viable cells or microbes.

Assay [3] in a line: CCTE_Shafer_MEA_acute_LDH: CCTE's Lactate Dehydrogenase Assay for Cytotoxicity in the Neural Acute Assay, Shafer Lab (AID 2284086).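 Note: active means LDH release rises above DMSO vehicle level.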 In short, it runs like this: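 Released lactate dehydrogenase, read at 490 nm, indicated cytotoxicity after acute 40-min compound treatment of rat cortical neuron networks grown on 48-well MEA plates.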
Assay [4] in a line: CCTE_Shafer_MEA_dev_mutual_information_norm: CCTE's Neural Network Formation Assay for Mutual Information Normalization, Shafer Lab (AID 2284091; active = hit-call score of the fitted dose curve at least 0.9, where 1 is the maximum; inactive = score below 0.9;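 for AC50: mutual information between electrodes summarised as area under curve across four recording days; potency is for a decrease in mutual information relative to DMSO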). The method, boiled down:
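Primary rat cortical neurons on PEI-coated 48-well MEA plates, 1.5 x 10^5 cells/well, exposed from day 0 through day 12 with re-dosing at DIV 5 and 9. Mutual information between electrodes recorded days 5, 7, 9, 12; trapezoidal AUC, loss-of-signal fit versus DMSO.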

Assay [5] is described as follows: UKN2_HCS_IMR90_neural_migration: University of Konstanz (UKN) Leist Lab Neural Crest Cell Migration Assay in human induced IMR90 Pluripotent Stem Cells (UKN2) (AID 2284204; active = hit-call score of the fitted dose curve at least 0.9, where 1 is the maximum; inactive = score below 0.9). As to conditions: actives raise or lower the signal. The method, boiled down: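 iPSC-derived IMR90 neural crest cells seeded around stoppers on PLO/laminin/fibronectin; migration started in N2-S medium with EGF/FGF, compounds added after 24 h for 24 h. Migration into cell-free area imaged after calcein-AM/Hoechst staining; bidirectional fit versus DMSO.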

Assay [6] can be described thus: IUF_NPC1b_proliferation_BrdU_72hr: Leibniz Research Institute for Environmental Medicine (IUF) 72-hour Neural Progenitor Cell Bromodeoxyuridine (BrdU) Proliferation Assay (NPC1b) (AID 2284207; active = hit-call score of the fitted dose curve at least 0.9, where 1 is the maximum; inactive = score below 0.9). In short, it runs like this: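 BrdU luminescence ELISA quantified DNA synthesis over the last 16 h of a 72 h exposure, fitted against DMSO. Primary hNPC spheres from gestational week 16-19 cortex grown with EGF/FGF at 37C, pH 7.2-7.6.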

Assay [7] is described as follows: IUF_NPC1a_proliferation_area_72hr: Leibniz Research Institute for Environmental Medicine (IUF) 72-hour Neural Progenitor Cell Proliferation Area Assay (NPC1a) (AID 2284208; active = hit-call score of the fitted dose curve at least 0.9, where 1 is the maximum; inactive = score below 0.9). In short, it runs like this:
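Read-out: increase in sphere area over 72 h by automated phase-contrast imaging, fitted in positive direction versus DMSO baseline. One hNPC sphere (0.25-0.35 mm) per well in EGF/FGF medium; growth-factor withdrawal served as positive control.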

Assay [8] can be described thus: CCTE_Shafer_MEA_dev_LDH: CCTE's Lactate Dehydrogenase Assay for Cytotoxicity in the Neural Network Formation Assay, Shafer Lab (AID 2284068).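 Note: exposure for twelve days from plating with re-dosing on DIV 5 and 9.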 In short, it runs like this:
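Rat cortical primary neurons, MEA culture; dosing day 0–12, full medium plus compound exchange DIV 5, 9. Read-out: LDH enzyme activity, spectrophotometric. DMSO = negative control/baseline; signal loss → cytotoxicity.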

A short description of assay [9]: UKN5_HCS_SBAD2_neurite_outgrowth: University of Konstanz (UKN) Leist Lab Neurite Outgrowth Assay in human iPSC-derived immature Dorsal Root Ganglia Neurons (UKN5) (AID 2284070; active = hit-call score of the fitted dose curve at least 0.9, where 1 is the maximum; inactive = score below 0.9). The settings on record: actives raise or lower the signal. The method, boiled down: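 SBAD2 neurons, 24 h compound treatment, calcein-AM neurite area via HCS imaging; DMSO baseline, gain or loss of signal.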

The nature of assay [10]: UKN4_HCS_LUHMES_neurite_outgrowth: University of Konstanz (UKN) Leist Lab Neurite Outgrowth Assay in human LUHMES cells (UKN4) (AID 2284206; active = hit-call score of the fitted dose curve at least 0.9, where 1 is the maximum; inactive = score below 0.9). As to conditions: actives raise or lower the signal. In short, it runs like this: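 2-day-differentiated LUHMES, 24 h cpd exposure, live calcein-AM + H-33342 stain, HCS fluorescence imaging of neurite area; DMSO = baseline, bidirectional fit.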

Usually AC50 stands for the concentration at which the activity in the assay is half-maximal. For the compound `CCCCOC(=O)c1ccccc1C(=O)OCc1ccccc1`, the call in assay [1], in assay [2], in assay [3], in [4], in assay [5] and in [7] was inactive. Further, the AC50 in [6] is 82 µM (active).
On to `Clc1ccc(C(c2ccc(Cl)cc2)C(Cl)Cl)cc1`, for which the AC50 is 5.96 µM (active) in [8], 5.14 µM (active) in [2] and 2.01 µM (active) in assay [4]. The outcome in assay [1] and in assay [3] was inactive.
`CCC[CH2][Sn]([Cl])([CH2]CCC)[CH2]CCC`: the half-maximal activity concentration (AC50) in assay [8] is 0.0843 µM (active); in assay [1], 1.92 µM (active) and 3.06 µM (active); in assay [9] it was 0.109 µM (active); in assay [2] it was 0.0814 µM (active); in assay [3], 29.7 µM (active) and 15 µM (active); in [4], 0.0231 µM (active). Also, the AC50 in [5] was 0.195 µM (active); in assay [10], 0.119 µM (active); in [6], 0.112 µM (active); in [7], 0.673 µM (active).
For `CCN(CC)N=O`, the outcome in [1] was inactive.
Regarding `COC(=O)Nc1nc2ccccc2[nH]1`, the AC50 in assay [8] was 12.5 µM (active); in assay [2] it was 7.64 µM (active); in [4] it was 5.19 µM (active); in assay [6] it was 18.4 µM (active). Moreover, the compound was classed as inactive in assay [1], in assay [5] and in assay [7].
As to `[O-][Cl+]O`, the result in assay [8], in [2], in assay [4] and in assay [7] was inactive. Further, the AC50 in assay [6] was 2.18 µM (active).
As for `ClC1=C(Cl)[C@]2(Cl)[C@H]3[C@H]([C@@H]4C=C[C@H]3C4)[C@@]1(Cl)C2(Cl)Cl`, the AC50 was 6.69 µM (active) in assay [8], 7.93 µM (active) in [2] and 0.909 µM (active) in [4]. Moreover, the compound was called inactive in assay [3].
Regarding `Nc1cc(Cl)cc(C(=O)O)c1Cl`, the outcome in assay [8] and in assay [4] was inactive.
Turning to `[Cl-].[Cl-].[Hg+2]`, the AC50 in assay [8] is 0.929 µM (active); in assay [1] it was 32.6 µM (active); in [2], 0.559 µM (active); in [3] it was 30.6 µM (active). In addition, in assay [4], the outcome was inactive.
`O=C(N[C@H](c1ccccc1)[C@@H]1CN2CCC1CC2)c1c(Cl)ccc(C(F)(F)F)c1Cl`: the call in assay [1] and in assay [3] was inactive.

Values taken from PubChem BioAssay (EPA / NIEHS).
